In PubChem BioAssay:

Legend:
[1] = target: PEG-3 (UniProt Q6IN02); experiment: inhibition of PEG-3 promoter-driven reporter – cell-based, HeLa, luciferase, CREF/GAPDH counter-screen panel, dose response (AID 624167); conditions: CREF/GAPDH counter-screens; HeLa PEG-Prom luciferase reporter, overnight, run 1, dose range 1, at 100 µM (top of the series) unless noted
[2] = target: PEG-3 (UniProt Q6IN02); experiment: as above; conditions: CREF/GAPDH counter-screens; HeLa PEG-Prom luciferase reporter, overnight, run 2, dose range 1, at 100 µM (top of the series) unless noted
[3] = tested on: Rat fibroblasts (CREF); experiment: as above; conditions: CREF/GAPDH counter-screens; run 1, dose range 1, at 100 µM (top of the series)
[4] = tested on: Rat fibroblasts (CREF); experiment: as above; conditions: CREF/GAPDH counter-screens; run 2, dose range 1, at 100 µM (top of the series)
[5] = target: Tumor necrosis factor receptor superfamily member 10B (Homo sapiens) (UniProt O14763); experiment: viability loss of caspase-8 NB7 cells with TRAIL – with/without TRAIL, luminescence panel, confirmation (AID 651596); conditions: NB7 neuroblastoma + caspase-8, TRAIL sensitization, NB7 Caspase-8, with TRAIL, mean of runs, at 10 µM, stronger effect = higher value
[6] = as above; conditions: NB7 neuroblastoma + caspase-8, without TRAIL, NB7 Caspase-8, without TRAIL, mean of runs, at 10 µM
[7] = NFkB reporter suppression in cystic fibrosis bronchial cells – cell-based, uHTS hits, panel, cytotoxicity readout, dose response (AID 624344); conditions: CF bronchial epithelial cells, PAF-induced NFkB reporter inhibition, with PAF, run 1; at 79 µM (top of the series) unless noted
[8] = as above; conditions: CF bronchial epithelial cells, PAF-induced NFkB reporter inhibition, with PAF, run 2; at 79 µM (top of the series) unless noted

Chain of Tumor necrosis factor receptor superfamily member 10B (Homo sapiens) (O14763 whole entry, looked up): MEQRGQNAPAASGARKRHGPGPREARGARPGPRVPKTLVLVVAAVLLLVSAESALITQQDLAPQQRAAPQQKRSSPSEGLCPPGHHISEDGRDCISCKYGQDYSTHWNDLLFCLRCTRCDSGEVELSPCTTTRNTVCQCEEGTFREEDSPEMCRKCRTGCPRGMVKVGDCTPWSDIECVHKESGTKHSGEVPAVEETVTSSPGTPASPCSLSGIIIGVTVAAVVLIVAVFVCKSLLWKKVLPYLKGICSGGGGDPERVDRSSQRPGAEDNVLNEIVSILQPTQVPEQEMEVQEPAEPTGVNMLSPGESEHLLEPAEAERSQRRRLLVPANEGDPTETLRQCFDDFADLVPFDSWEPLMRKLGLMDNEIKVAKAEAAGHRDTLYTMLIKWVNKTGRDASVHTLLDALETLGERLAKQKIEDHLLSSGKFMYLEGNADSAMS
Chain of PEG-3 (Q6IN02 whole entry, looked up): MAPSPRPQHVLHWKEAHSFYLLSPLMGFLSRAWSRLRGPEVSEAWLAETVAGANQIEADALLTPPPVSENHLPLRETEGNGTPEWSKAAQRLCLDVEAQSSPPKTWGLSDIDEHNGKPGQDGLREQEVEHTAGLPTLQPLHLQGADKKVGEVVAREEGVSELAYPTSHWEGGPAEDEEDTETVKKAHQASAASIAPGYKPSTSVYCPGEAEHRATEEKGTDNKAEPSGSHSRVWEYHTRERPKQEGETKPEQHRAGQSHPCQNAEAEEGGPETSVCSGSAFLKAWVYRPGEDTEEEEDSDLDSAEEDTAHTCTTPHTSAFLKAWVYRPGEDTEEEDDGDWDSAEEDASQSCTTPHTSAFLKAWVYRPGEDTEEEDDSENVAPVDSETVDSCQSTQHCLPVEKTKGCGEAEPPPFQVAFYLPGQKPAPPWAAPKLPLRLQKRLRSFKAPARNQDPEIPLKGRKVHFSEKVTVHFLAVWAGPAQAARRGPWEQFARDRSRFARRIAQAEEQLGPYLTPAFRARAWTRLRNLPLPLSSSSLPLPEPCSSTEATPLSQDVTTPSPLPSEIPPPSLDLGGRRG

SMILES | inhibition [1] | inhibition [2] | inhibition [3] | inhibition [4] | activity [5] | activity [6] | inhibition [7] | inhibition [8]
O=C1C=CC(=O)N1c1ccc(-c2nc3ccccc3o2)cc1 | 99.3% | 101% | 101% | 100% | – | – | – | –
O=C(Nc1ncc([N+](=O)[O-])s1)c1ccc2c(c1)OCO2 | 96.1% | 89.6% | 91.5% | 91.7% | – | – | – | –
Cc1ccc(-c2cc3c(nn2)-c2ccccc2C3=O)cc1 | 98.6% | 88.7% | 92.8% | 94.8% | – | – | – | –
O=C(Nc1ccccc1C(=O)Nc1nnc(C(F)(F)F)s1)c1ccccc1 | 93% | 88.8% | -3.72% | 11.8% | – | – | – | –
Cc1ccc(C(=O)Nc2nc3ccccc3[nH]2)cc1 | 89.8% | 88.1% | 99.2% | 98.7% | – | – | – | –
CN(C)c1ccc(/C=C/c2nc3ccccc3s2)cc1 | 94.8% | 89.3% | 96.6% | 94.9% | – | – | – | –
COc1cccc2nc3c(C(=O)NCCN(C)C)cccc3cc12 | 98.9% | 101% | 98% | 95.2% | – | – | – | –
CCCN1C=CC(=C2C(=O)c3ccccc3C2=O)C=C1 | 102% | 98.2% | 100% | 100% | – | – | – | –
COc1cc(Nc2c3ccccc3nc3ccccc23)cc(OC)c1OC | 102% | 102% | 92.9% | 72.1% | – | – | – | –
O=C(N/N=C/c1c(O)ccc2ccccc12)c1ccc(CO)nc1 | 51.6% | 60.4% | 54% | 47.6% | – | – | – | –
CC(=O)N1CCCC(c2cc(C(=O)Nc3ccccc3)no2)C1 (stereo not given) | 100% | 90.2% | 93.1% | 92% | – | – | – | –
COc1cc(C(=O)N/N=C(\c2ccccc2)c2ccccn2)cc(OC)c1OC | 72.6% | 74.9% | 72.1% | 63.3% | – | – | – | –
COc1ccc(NC(=O)c2cc(-c3ccccn3)nc3ccccc23)cc1S(=O)(=O)N(C)C | 56.4% | 61.2% | -4.8% | -6.75% | – | – | – | –
COC1=CC(=O)c2c(ccc3ncnc(N)c23)C1=O | 102% | 99% | 101% | 100% | – | – | – | –
O=C(CCl)Nc1ccccc1Sc1ccc(Cl)cc1 | 102% | 98.7% | 99.4% | 100% | 99.2% | 99.5% | – | –
C/C(=N/NC(=O)c1cc(C2CC2)[nH]n1)c1cccs1 | 92.3% | 87.2% | 95.4% | 96.2% | 70.8% | 70.8% | – | –
COC(=O)C1C=CC(OC2OC(COC(C)=O)C(OC(C)=O)C(OC(C)=O)C2OC(C)=O)n2c(=O)n(-c3ccccc3)c(=O)n21 (stereo not given) | 99.8% | 98.3% | 98.1% | 99.1% | – | – | – | –
C(=NN1CCCCCC1)c1ccc2ccccc2n1 | 102% | 101% | 101% | 100% | 95.4% | 94.3% | – | –

SMILES | inhibition [1] | inhibition [2] | inhibition [3] | inhibition [4] | activity [5] | activity [6] | inhibition [7] | inhibition [8]
CCOc1ccc(-c2ccc(SC)nn2)cc1 | 95% | 92.5% | 97.5% | 98.9% | 95.2% | 95.1% | – | –
COc1ccc(-c2nc(-c3ccccn3)no2)cc1 | 99.7% | 96.8% | 99.9% | 99.4% | 96.7% | 95.7% | – | –
CCCCCCN1C=C/C(=C\C=C(C#N)C#N)c2ccccc21 | 54.3% | 78.7% | 43.7% | 89.7% | – | – | – | –
CN(C)c1ccc(/C=C/c2ccc3ccccc3n2)cc1 | 96.6% | 96% | 96.6% | 95.8% | – | – | – | –
O=C(CN1C(=O)c2ccccc2S1(=O)=O)c1ccc2c(c1)OCCO2 | 102% | 101% | 95.2% | 96% | – | – | – | –
Cc1cc(Br)ccc1NC(=O)CNC(=O)Cn1ncc(Cl)c(Cl)c1=O | 99.8% | 94.5% | 48.9% | 96.9% | – | – | – | –
COc1cccc(OC)c1C(=O)Nc1cc(C)nn1-c1nc2ccccc2[nH]1 | 37.6% | 65.1% | 2.09% | 12.6% | – | – | 111% | 101%
Clc1cccc(-c2nc(-c3ccccn3)no2)c1 | 89.2% | 92.5% | 96.4% | 94.4% | 84.3% | 82.3% | – | –
CC(=O)Nc1ccc(NC(=O)c2nc(S(=O)(=O)Cc3cccc(C)c3)ncc2Cl)cc1 | 102% | 97.4% | 100% | 100% | 56.4% | 99.4% | 76.1% | 85.4%
O=C(NCCc1ccccc1F)c1ccc2c(c1)OCCO2 | 98.5% | 102% | 100% | 99.8% | 90.4% | 91% | – | –
Cc1ccc(-c2nc(-c3ccccn3)no2)cc1 | 99.3% | 96% | 100% | 99.7% | 96.8% | 96.3% | – | –
CN=c1scc(-c2ccccc2F)n1/N=C/c1ccc[nH]1 | 98.7% | 99.8% | 100% | 100% | – | – | – | –
COc1ccc(/C=C2\SC(=S)N(CCCC(=O)NNC(=O)c3ccccc3O)C2=O)cc1 | 89.6% | 81.1% | 23.4% | 43.3% | – | – | – | –
CCCCC(=O)NC(c1ccccc1OC)c1ccc2cccnc2c1O (stereo not given) | 67.7% | 68.4% | -8.76% | 5.38% | – | – | – | –
Cc1ccccc1CNC(=O)C1CCCN(c2nnc(C)c3c(C)n(-c4ccccc4)nc23)C1 (stereo not given) | 99% | 101% | 98.3% | 99.4% | – | – | – | –
COc1ccc(N(C(=O)CCl)C(C(=O)NC2CCCCC2)c2cccnc2)cc1 (stereo not given) | 99.1% | 102% | 97.1% | 94.1% | 99.5% | 98.7% | – | –
Cc1ccc(C(=O)Nc2cnc3ccccc3c2)cc1 | 91.5% | 98% | 83.4% | 77.7% | – | – | – | –
c1cc2c(cc1C1=NNC(=NC3CC3)SC1)OCCO2 | 98.9% | 99% | 99.2% | 91.3% | 93.3% | 90.9% | – | –
